Measurements: PubChem BioAssay (Tox21)
Inconclusive results are not listed. Values without a mark were called inactive. Calls follow the shape of the dose curve; as a rule, active = well fitted cell-killing curve with a large enough effect in the repeat runs (not every such curve was filed as active); inconclusive = weak or mixed curves, or effect the other way; inactive = no such curve, though single readings can be large or run the other way.

assay: qHTS assay to identify small molecule antagonists of the estrogen related receptor signaling pathway with the pleiotropic PPARgamma coactivator (PGC) from Tox21 10K library - cell viability counter screen (AID 1224840); conditions: PGC/ERR reporter cells viability, CellTiter-Fluor, 17.5 h; series mostly up to 92.4 µM; viability change, negative = cytotoxic: at the top concentration; also: nearly all actives have a fitted effect of over 40% in size
Source text: National Center for Advancing Translational Sciences [NCATS]
NIH Chemical Genomics Center [NCGC]
U.S. Environmental Protection Agency [EPA]
National Institutes of Environmental Health Sciences [NIEHS]
National Toxicology Program [NTP]
U.S. Food and Drug Administration [FDA]
Estrogen related receptors (ERRs), the first orphan nuclear receptors discovered, play an important role in the control of cellular energy metabolism. ERRs are required for high-energy production in response to the environmental challenges. The pleiotropic PPARgamma coactivator (PGC) is a major partner of ERR and a key regulator in energy homeostasis. Together they have been implicated in the etiology of metabolic disorders such as Type 2 diabetes and metabolic syndrome. ERR-alpha was also identified as an adverse marker for breast cancer progression; ERR-alpha-positive tumors have a poor prognosis. To screen and to identify environmental compounds that perturb the ERR and PGC/ERR signaling pathways could provide valuable information for potential therapeutic or preventive measures in the treatment of metabolic disease. To differentiate true PGC/ERR antagonists or agonist from cytotoxic substances, the assay is multiplexed with cell viability assay.
Tox21 Assay Protocol Summary:
The PGC/ERR cells were dispensed at 2,000 cells/5 ul/well in 1536-well white plates using a Multidrop dispenser. After the assay plates were incubated at a 37 C/5% CO2 incubator for 6 hours, 23 nL of compounds dissolved in DMSO, positive and negative controls or DMSO only was transferred to the assay plate by a pin tool. The plates were incubated at 37 C for 17.5 hours. 1 ul/well of CellTiter-Fluor reagent was added into the assay plates using a Flying Reagent Dispenser. After 30-minute incubation at 37 C/5% CO2, the fluorescence intensity in the plates was measured using a ViewLux plate reader.
% is scaled to controls: 0 for no effect and ±100 for the full control effect.

Structure (SMILES) | viability change, negative = cytotoxic
CC(C)c1cc(C(C)C)cc(C(C)C)c1 | -1.4%
CC(C)(C)C(=O)CC(=O)C(C)(C)C | -2.83%
COc1cc2nc(N3CCN(C(=O)C4CCCO4)CC3)nc(N)c2cc1OC (stereo not given) | -15.4% [at 42.5 µM]
CC(=O)SCC(CC(=O)c1ccc(C)cc1)C(=O)O (stereo not given) | 0.911% [at 42.5 µM]
CC(C)(Sc1cc(C(C)(C)C)c(O)c(C(C)(C)C)c1)Sc1cc(C(C)(C)C)c(O)c(C(C)(C)C)c1 | 0.375% [at 42.5 µM]
CCCCCC(=O)CC | 12.4%
CCCC(=O)C(CC)Sc1ccoc1C (stereo not given) | 4.46%
CC(CC(=O)Cl)CC(C)(C)C (stereo not given) | 0.888%
Cc1cc(N)no1 | 7%
C/C(Cl)=C/CCl | 0.822%
BrCCOc1ccccc1 | 0.442%
O=C(O)/C=C(\CC(=O)O)C(=O)O | 7.83% [at 42.5 µM]
CC(C)(C)c1ccc(N)cc1 | -11.7%
CC1(C)CC(N)CC(C)(C)N1 | 1.98%
Cc1ccc2ccccc2n1 | -0.201%
NNC(=O)CCCCC(=O)NN | 1.98%
CCOc1ccccc1OCCN[C@H](C)Cc1ccc(OC)c(S(N)(=O)=O)c1 | 0.0936% [at 42.5 µM]
Clc1ccc2c(c1)Nc1ccccc1S2 | 2.25% [at 42.5 µM]
CC12CCCC=C1C(=O)OC2=O (stereo not given) | 4.27%
CC/C=C\CCCCCCCCCCOC(C)=O | 2.81%

Structure (SMILES) | viability change, negative = cytotoxic
CCCCC(CC)CCC(CC(C)C)OS(=O)(=O)O (stereo not given) | 7.08%
COC(=O)c1cc(Cl)c(NC(C)=O)cc1OC | 6.18% [at 42.5 µM]
CCCC[O][Al]([O]CCCC)[O]CCCC | -0.864%
C=C(C)C(=O)OCCOC1CC2CC1C1C=CCC21 (stereo not given) | 1.33%
OCCC(F)(F)C(F)(F)C(F)(F)C(F)(F)C(F)(F)C(F)(F)F | 0.853%
C=CC(=O)CC | 6.46%
O=c1c(O)c(O)c1=O | 1.53%
CC(=O)OC1CCC(C(C)(C)C)CC1 (stereo not given) | -3.27%
O=C(OOC(=O)c1ccccc1)c1ccccc1 | 23.9% [at 42.5 µM]
CC(=O)SC[C@@H](C)C(=O)N1CCC[C@H]1C(=O)N[C@@H](Cc1ccccc1)C(=O)O | -1.51% [at 42.5 µM]
Cc1cc(C)c(C)c(C)c1 | 0.893%
CN(C)c1ccncc1 | 2.37%
O=C[C@@H](O)[C@H](O)[C@H](O)CO | 6.19%
C=CCn1cc[n+](C)c1 | 9.9%
COc1cc(C(=O)NC2CCCNC2)cc(OC)c1OC (stereo not given) | -1.87% [at 42.5 µM]
CCCCCCCCCCCCCCCC/C=C/C1CC(=O)OC1=O (stereo not given) | 1.59% [at 42.5 µM]
CCCCCCC(O)CO (stereo not given) | -0.317%
CCCc1ncc(C(=O)O)s1 | 0.367% [at 42.5 µM]
Nc1cc(S(=O)(=O)O)ccc1O | 2.19%
CN(C)c1cc(NC(=O)CNC(C)(C)C)c(O)c2c1C[C@H]1C[C@H]3[C@H](N(C)C)C(=O)C(C(N)=O)=C(O)[C@@]3(O)C(=O)C1=C2O | 0.593% [at 42.5 µM]
